In the supplement of paper PMC12350171:
Counter-ions that a name gives are not always drawn. Unmarked numbers belong to inactive results.

How the values were obtained:
Conditions in all cases: 20 µM
[1] = tested on: Salmonella enterica typhimurium; experiment: growth AUC normalised to DMSO control (fraction of control); higher = less growth inhibition, active = hit call of the paper
Procedure, shortened: (§1)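 Three biological replicates were carried out, with OD578 read hourly for 24 h. Before inoculation at a starting OD578 of 0.01, pathogens were passaged anaerobically twice; plates were pre-reduced mGAM containing 20 μM compound and 1% DMSO, sealed with breathable membranes, and the Haemophilus parainfluenzae medium carried added hemin and NAD. Area under each growth curve was calculated by the trapezoidal rule up to the exponential-to-stationary transition and normalised to DMSO controls on the same plate.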

Shigella flexneri = experiment: as above
Procedure, shortened: as §1

Vibrio cholerae = experiment: as above
Procedure, shortened: as §1

[2] = tested on: Yersinia pseudotuberculosis; experiment: as above
Procedure, shortened: as §1

P. vulgatus RND KO = experiment: growth AUC normalised to DMSO control (median) (fraction of control); higher = less growth inhibition, active = hit call of the paper
Procedure, shortened: (§2)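 In 96-well plates of mGAM seeded at OD578 0.01, strains that had been passaged twice overnight without oxygen were exposed to approved-drug library compounds at 20 μM with 1% DMSO. Hourly OD578 readings were taken for 24 h in an anaerobic incubator. The trapezoidal-rule area under the curve, with curves truncated at entry into stationary phase, was expressed relative to same-plate vehicle wells as the median of three biological replicates.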

P. vulgatus WT = experiment: as above
Procedure, shortened: as §2

[3] = tested on: S. enterica typhimurium WT; experiment: as above
Procedure, shortened: as §2

[4] = tested on: S. enterica typhimurium tolC KO; experiment: as above
Procedure, shortened: as §2
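For growth AUC normalised to DMSO control (median) in this document: active when median AUC fell below 0.1.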

Structure (SMILES)	growth AUC normalised to DMSO control [1]	growth AUC normalised to DMSO control (Shigella flexneri)	growth AUC normalised to DMSO control (Vibrio cholerae)	growth AUC normalised to DMSO control [2]	growth AUC normalised to DMSO control (P. vulgatus RND KO)	growth AUC normalised to DMSO control (P. vulgatus WT)	growth AUC normalised to DMSO control [3]	growth AUC normalised to DMSO control [4]
CN(C)c1nc(N(C)C)nc(N(C)C)n1 [Altretamine]	1.01	1.06	1.05	1.02	1.01	0.998	1	0.99
CCSc1ccc2c(c1)N(CCCN1CCN(C)CC1)c1ccccc1S2 [Thiethylperazine maleate]	1	1.02	0.983	0.99	1	1	0.996	0.91
COc1ccc(C(Cl)=C(c2ccc(OC)cc2)c2ccc(OC)cc2)cc1 [Chlorotrianisene]	0.994	0.944	0.983	1.01	0.96	0.928	0.978	0.993
CCCN[C@H]1CCc2nc(N)sc2C1 [Pramipexole dihydrochloride]	0.989	0.972	0.989	0.994	0.988	0.997	0.992	0.999
CCC(NC(C)C)C(O)c1ccc(O)c(O)c1 (stereo not given) [Isoetharine mesylate salt]	0.999	1	0.995	1	0.994	1.01	0.999	0.994
CCCCNc1ccc(C(=O)OCCN(C)C)cc1 [Tetracaine hydrochloride]	1.01	1.01	1.01	1	1.04	1.07	0.999	0.993
CN(C)CCCO[C@@H]1[C@H]2OC(C)(C)O[C@H]2O[C@@H]1[C@H](O)CO [Amiprilose hydrochloride]	0.904	1	0.986	0.997	0.969	0.966	1.01	1
COc1ccccc1OCC(O)CO (stereo not given) [Guaifenesin]	0.998	1.02	1.01	0.992	0.984	0.987	0.995	0.99
CCOc1ccc(NC(C)=O)cc1 [Phenacetin]	0.992	0.959	0.984	0.973	1	0.997	1	1
Cc1scc2c1N(C(=O)CN1CCN(C)CC1)c1ccccc1NC2=O [Telenzepine dihydrochloride]	1.02	1.01	1.01	0.993	0.995	0.983	1.01	0.999
C#Cc1cccc(Nc2ncnc3cc(OCCOC)c(OCCOC)cc23)c1 [Erlotinib]	1	1.03	1.02	0.995	0.967	0.989	0.997	0.938
CCn1cc(C(=O)O)c(=O)c2cc(F)c(N3CCNC(C)C3)c(F)c21 (stereo not given) [Lomefloxacin hydrochloride]	0.00422 (active)	0.0101 (active)	0.0243 (active)	0.0292 (active)	0.035 (active)	0.11	0.0147 (active)	0.0041 (active)
N#Cc1ccc(C(c2ccc(C#N)cc2)n2cncn2)cc1 [Letrozole]	1.01	1	0.989	0.999	1.01	1.01	1.01	1
CCN(CC)Cc1cc(Nc2ccnc3cc(Cl)ccc23)ccc1O [Amodiaquine dihydrochloride dihydrate]	0.974	1.02	1	0.966	1	0.961	0.982	1
Cc1cc2c(cc1S(N)(=O)=O)S(=O)(=O)CCC2 [Meticrane]	1.01	0.996	1.01	1.01	1.03	1.01	1.02	1.01
CC(C)(C)c1ccc(C(O)CCCN2CCC(C(O)(c3ccccc3)c3ccccc3)CC2)cc1 (stereo not given) [Terfenadine]	1.01	0.999	0.982	1.03	0.907	0.892	1.01	0.88
CCCCOc1cc(C(=O)OCCN(CC)CC)ccc1N [Benoxinate hydrochloride]	1	0.991	0.936	0.992	1	0.977	0.978	0.991
CCCCCCCCCCCCCCCC[N+](C)(C)CCN(Cc1ccc(OC)cc1)c1ncccn1 [Thonzonium bromide]	0.999	0.979	0.944	1.01	0.878	0.883	1	1
CC(=O)Oc1cc(C(C)C)c(OCCN(C)C)cc1C [Moxisylyte hydrochoride]	0.992	0.992	0.991	0.99	0.999	1	1.01	1
C=C[C@H]1CN2CC[C@H]1C[C@@H]2[C@@H](O)c1ccnc2ccc(OC)cc12 [Quinidine hydrochloride monohydrate]	0.991	0.996	0.985	0.991	0.998	1.03	0.99	0.997
CC(C)NCC(O)c1cc(O)cc(O)c1 (stereo not given) [Metaproterenol sulfate]	0.995	0.967	0.998	0.988	0.986	1	1.01	0.997
COCCCOc1ccnc(C[S+]([O-])c2nc3ccccc3[nH]2)c1C (stereo not given) [Rabeprazole sodium salt]	1.01	1.04	1.02	1	1.05	1.01	1	0.889
CCN(CC)CCOCCOC(=O)C1(c2ccccc2)CCCC1 [Carbetapentane citrate]	0.995	1	1	1	1.01	1.01	0.995	0.992
CC[N+](CC)(CC(=O)Nc1c(C)cccc1C)Cc1ccccc1 [Denatonium benzoate]	1.01	1.02	1.03	0.982	1.05	1.09	0.999	1.01
COCCc1ccc(OCC(O)CNC(C)C)cc1 (stereo not drawn) [Metoprolol-(+)-tartrate salt]	0.996	0.977	0.998	0.996	1.01	1.03	1	1.01
CC1COc2c(N3CCN(C)CC3)c(F)cc3c(=O)c(C(=O)O)cn1c23 (stereo not given) [Ofloxacin]	0.00746 (active)	0.0235 (active)	0.031 (active)	0.0386 (active)	0.0133 (active)	0.0136 (active)	0.0106 (active)	0.00311 (active)
O=C1C(CC[S+]([O-])c2ccccc2)C(=O)N(c2ccccc2)N1c1ccccc1 (stereo not given) [Sulfinpyrazone]	0.996	1	1	0.971	1	1.01	0.998	0.985
CCOC(=O)C1=C(COCCN)NC(C)=C(C(=O)OC)C1c1ccccc1Cl (stereo not given) [Amlodipine]	0.997	0.99	0.985	1.01	1.02	1.02	1.02	1.01
CN(C)[C@@H]1C(=O)C(C(=O)NCNCCCC[C@H](N)C(=O)O)=C(O)[C@@]2(O)C(=O)C3=C(O)c4c(O)cccc4[C@@](C)(O)[C@H]3C[C@@H]12 [Lymecycline]	0.903 (active)	0.947	0.448 (active)	1.01	0.779	0.835	0.94	0.94
CNCC[C@@H](Oc1ccccc1C)c1ccccc1 [Tomoxetine hydrochloride]	1.01	1.02	1.01	1	0.954	0.969	0.996	0.974
